# Out of some 310,000 compounds screened, about 2,200 (0.71%) showed an effect of 50% or more. Effects have a minus sign here. Only a selection was taken, and strong results are over-represented in it overall.
# Biological target: human ether-à-go-go-related gene (hERG) potassium channel (human, UniProt Q12809)
# Assay: primary screen, population patch clamp on CHO cells stably expressing hERG; higher = less effect of the substance
# Procedure: Briefly, Chinese hamster ovary (CHO) cells stably expressing the hERG channel were dislodged from tissue culture flasks and dispensed into PPC plates. […] During the recording, background leak currents were estimated by a 100 ms step to -80 mV from an initial holding potential of -70 mV and subtracted from the subsequent current measurement. The campaign was conducted in two phases using slight differences in recording protocol. In the first phase, the initial voltage pulse used a 100 ms step to -30 mV from a holding potential of -70 mV, a 2 s conditioning step to +25 mV, and a 2 s test step to -30 mV. During the second phase of the screen, the potential during the conditioning step was raised to +45 mV. In both phases of the campaign, a secondary voltage pulse was applied using the same parameters as the second phase initial pulse. The initial and secondary pulses were applied in the absence of compound, and upon application of 1 μM and 10 μM test concentrations. Small molecule effects on hERG current density were quantified by […].
# human ether-à-go-go-related gene (hERG) potassium channel, sequence (Q12809 whole entry, looked up): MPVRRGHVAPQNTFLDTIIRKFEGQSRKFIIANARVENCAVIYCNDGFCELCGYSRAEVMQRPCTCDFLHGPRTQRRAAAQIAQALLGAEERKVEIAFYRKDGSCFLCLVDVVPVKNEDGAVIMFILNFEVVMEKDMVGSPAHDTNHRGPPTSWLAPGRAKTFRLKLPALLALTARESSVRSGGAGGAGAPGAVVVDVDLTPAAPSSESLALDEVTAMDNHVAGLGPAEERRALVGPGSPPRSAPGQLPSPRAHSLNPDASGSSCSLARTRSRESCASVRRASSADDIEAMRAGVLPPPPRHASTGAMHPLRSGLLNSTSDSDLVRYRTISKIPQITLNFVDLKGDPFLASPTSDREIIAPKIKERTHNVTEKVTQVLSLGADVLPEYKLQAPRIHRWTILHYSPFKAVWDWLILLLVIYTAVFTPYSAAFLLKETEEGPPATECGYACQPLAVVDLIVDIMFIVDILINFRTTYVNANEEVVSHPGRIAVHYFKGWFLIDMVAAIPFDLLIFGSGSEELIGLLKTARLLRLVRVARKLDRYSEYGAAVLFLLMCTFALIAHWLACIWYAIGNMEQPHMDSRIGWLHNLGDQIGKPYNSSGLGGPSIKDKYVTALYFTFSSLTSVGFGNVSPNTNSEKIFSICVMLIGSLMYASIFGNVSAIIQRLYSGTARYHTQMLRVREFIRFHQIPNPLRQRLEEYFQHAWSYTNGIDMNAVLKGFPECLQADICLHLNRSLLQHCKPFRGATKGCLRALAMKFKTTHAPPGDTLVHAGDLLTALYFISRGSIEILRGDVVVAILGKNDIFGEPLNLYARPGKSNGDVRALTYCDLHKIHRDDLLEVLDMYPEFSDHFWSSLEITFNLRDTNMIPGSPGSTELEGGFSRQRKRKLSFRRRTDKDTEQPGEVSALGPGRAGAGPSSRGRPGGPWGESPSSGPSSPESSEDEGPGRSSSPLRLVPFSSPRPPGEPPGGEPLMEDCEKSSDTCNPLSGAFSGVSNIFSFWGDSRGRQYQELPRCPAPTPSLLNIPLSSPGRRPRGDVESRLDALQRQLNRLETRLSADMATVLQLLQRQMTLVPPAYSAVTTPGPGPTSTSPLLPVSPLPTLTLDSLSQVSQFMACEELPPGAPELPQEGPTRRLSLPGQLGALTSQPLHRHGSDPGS
row,SMILES,"hERG current change (%, negative = inhibition) at 1uM"
1,CCCCn1c(SCC(=O)Nc2cccc(C)n2)nnc1-c1ccco1,-78%
2,O=C(NCCCn1ccnc1)C(=O)c1c[nH]c2ccccc12,3.2%
3,Cl.Fc1ccc(C(OCCN2CCCC2)c2ccc(Br)cc2)cc1 (stereo not shown),-66%
4,COc1cccc(N2CCN(Cc3nc(N)nc(Nc4ccccc4OC)n3)CC2)c1,10.2%
5,N/C(=N\OC(=O)CCC1CCCC1)c1cccc([N+](=O)[O-])c1,-53.8%
6,Clc1ccc(SCCOCCN2CCCCC2)cc1.O=C(O)C(=O)O,-61.1%
7,Cc1cccc(CN2CCN(CC(=O)NCc3ccc(F)cc3)C2=O)c1,7.12%
8,COC(C[C@@H]1O[C@@H]1[C@H](O)COCc1ccccc1)OC,10.5%
9,Cc1ccc(C(=O)NCCCN2CCN(CCCNC(=O)c3ccc(C)cc3)CC2)cc1,-36.5%
10,CCOCCN1CCN(c2c(CC)c(C)nc3cc(-c4cc(OC)cc(OC)c4)nn23)CC1,-14%
11,Cc1cc2nc3ccc(N(C)C)cc3nc2cc1N,13.3%
12,Cc1ccsc1C(=O)C1CCCN(Cc2ccccc2O)C1 (stereo not shown),-3.16%
13,O=C(NCCCN1CCCC1)c1ccc(CS(=O)(=O)c2ccc(Cl)cc2)o1,18.1%
14,Cc1c(C(=O)Nc2c(F)cccc2F)sc2ncnc(N3CCN(c4ccccc4)CC3)c12,4.01%
15,CC(C)CC(=O)Nc1nnc(S(=O)(=O)N(C)Cc2ccco2)s1,21%
16,C#CC(CO)N(CCN(Cc1ccccc1)C(C#C)CO)Cc1ccccc1 (stereo not shown),9.58%
17,CN1C(=O)N(c2nnc(C(C)(C)C)s2)C(=O)C1c1ccccc1 (stereo not shown),14.2%
18,CCn1cc(CN2CCC(C(=O)Nc3cccc(-c4cccc(F)c4)c3)CC2)cn1,-29.2%
19,CCN1CCCC1CNC(=O)c1cc2cc(OC)c(OC)cc2[nH]1 (stereo not shown),16.2%
20,CCN(CC)c1nc2ccccc2c(N)c1-c1ccccc1.O=C(O)C(=O)O,-53.9%
21,CCOc1ccc(C(C)=O)cc1COC(=O)C1=COCCO1,-0.905%
22,O=Cc1cc([N+](=O)[O-])ccc1N1CCN(Cc2ccc3c(c2)OCO3)CC1,-66.7%

row,SMILES,"hERG current change (%, negative = inhibition) at 1uM"
1,Cc1ccc2nc(C)c3c(c2c1)N(c1ccccc1)CC3,-70%
2,CC(C)Cn1c(CN2CCN(C)C(CCO)C2)nc2ccccc21 (stereo not shown),12.7%
3,O=C(NCCN1CCN(C(=O)c2cccc([N+](=O)[O-])c2)CC1)C(=O)NCc1ccc(Cl)cc1,0.645%
4,Cc1nc2sc(C(c3cccs3)N3CCN(c4ccccc4)CC3)c(O)n2n1 (stereo not shown),5.92%
5,COc1cc2c(cc1OC)CN(Cc1cc(=O)n3c(-c4ccccc4)csc3n1)CC2,14.9%
6,Cc1c(C(=O)N2CCN(CCc3ccccc3)CC2)oc2ccccc12,-36%
7,COc1ccc(-c2nc(CN3CCCCC3CCc3ccccn3)c(C)o2)cc1 (stereo not shown),-79.4%
8,Cc1ccc2nc3c(cc2c1)c(NC(=O)C(C)(C)C)nn3CC(C)C,7.75%
9,COc1cc(NC(=O)CSc2nccc(C)n2)c(C(=O)O)cc1OC,-7.07%
10,Cn1nccc1NC(=O)NC(=O)c1c(Cl)cccc1Cl,8.82%
11,Cc1ccc2nc3c(cc(C(=O)NC4CCCC4)c(=N)n3C3CCCCC3)c(=O)n2c1,-86.2%
12,Cc1cccc(C)c1NC(=O)CN1CCN(CC(=O)c2cc(C)n(C3CC3)c2C)CC1,-0.73%
13,O=Nc1c(O)[nH]c2ccc(Cl)cc12,4.46%
14,CCN(CC)c1ccc(NC(=O)CN2CCN(c3ccccc3F)CC2)cc1,7.06%
15,CCC1CCCN1Cn1cnc2c([nH]c3ccccc32)c1=O (stereo not shown),-45.7%
16,CN(C)C(=O)CCC(=O)N(C)CC1CCCN(CCc2ccc(F)cc2)C1 (stereo not shown),-0.257%
17,CCc1ccc(NC(=O)c2cnc3scc(C)n3c2=O)cc1,4.58%
18,COc1ccc(C(=O)N2CCN(c3ccc([N+](=O)[O-])c(-n4nc(C)cc4C)c3)CC2)cc1,-80.6%
19,COc1ccc(-n2c(SCC(=O)Nc3ccccc3)nnc2-c2ccoc2C)cc1,11.7%
20,CC(C)c1ccc(C(=O)NCCCN2CCOCC2)cc1,2.78%
21,CCOC(=O)c1c(NC(=O)Cc2ccccc2)sc2c1CCN(C)C2.Cl,-19.2%
22,CCOC(=O)N1CCN(CCC(=O)Nc2ccc(OC)cc2OC)CC1,3.55%

row,SMILES,"hERG current change (%, negative = inhibition) at 1uM"
1,COc1ccccc1NC(=O)c1nc[nH]c1C(=O)Nc1ccccc1OC,22.2%
2,CC(C)CC(=O)OCC(=O)Nc1ccccc1Sc1ccccc1,11.1%
3,CC(=O)CC(c1ccccc1)c1c(O)c2ccccc2oc1=O.[Na] (stereo not shown),15.2%
4,O=C(CN1CCCc2ccccc21)NCc1ccc2c(c1)OCO2,9.15%
5,COc1ccccc1C(C)Nc1nc(-c2cccnc2)nc2ccccc12 (stereo not shown),12.2%
6,COc1cc(C(=S)N2CCC(Cc3ccccc3)CC2)ccc1OCC(N)=O,3.73%
7,O=c1[nH]c(C2CCCN(S(=O)(=O)c3ccc(F)cc3)C2)nc2c1nnn2Cc1ccccc1 (stereo not shown),7.82%
8,O=C(c1ccco1)N1CCN(C(=O)C2CC(=O)N(c3ccccc3)C2)CC1 (stereo not shown),-1.56%
9,CCN(c1ccccc1)S(=O)(=O)c1ccc(F)cc1,8.48%
10,CCOc1ccc(-n2c(-c3ccc(Br)cc3)c[n+]3c2CCCCC3)cc1.[Br-],-46.5%
11,COc1cccc(CN2CCN(Cc3cc(OC)c(OC)cc3[N+](=O)[O-])CC2)c1.O=C(O)C(=O)O,-18.5%
12,COc1ccc(NC(=S)N(CCCN2CCOCC2)C(C)c2cc3cccc(OC)c3o2)cc1 (stereo not shown),3.7%
13,CCC1C(=O)CC(c2ccc([N+](=O)[O-])cc2)NC1c1ccc([N+](=O)[O-])cc1 (stereo not shown),-69.7%
14,O=c1ccc(-c2n[nH]c(=S)n2-c2ccc(F)c(Cl)c2)n[nH]1,14.8%
15,C[C@]1(C(=O)NCCc2c[nH]c3ccccc23)C=C[C@@H](Cc2ccccc2)N1C(=O)c1ccccc1,7.98%
16,CCN1CCN(c2ccc(S(=O)(=O)N3CCCCC3)cc2NC(=O)c2ccccc2)CC1,-15.6%
17,O=C(CCc1ccccc1)Nc1cc2c3c(c1)CCC(=O)N3CCC2,-1.85%
18,CN1CCN(c2ccc(NC(=O)c3ccc([N+](=O)[O-])o3)cc2Cl)CC1,-13.7%
19,COC(=O)c1ccccc1NC(=O)CN1CCOCC1,5.34%
20,CCN(CC)CCOC(=O)c1cc2cc(COC)ccc2o1.CI,9.98%
21,O=C(NC1CC2CCCC(C1)N2Cc1ccccc1)c1ccc([N+](=O)[O-])cc1 (stereo not shown),-82.2%
22,COc1ccc(OC)c2c1nc1n2CCS1,4.74%

row,SMILES,"hERG current change (%, negative = inhibition) at 1uM"
1,Cn1c(CNC(=O)Nc2ccccc2Cl)nnc1SCc1ccccc1,2.3%
2,CCCCn1c(N)c(N(CCOC)C(=O)c2ccc(OCc3c(C)noc3C)cc2)c(=O)[nH]c1=O,19%
3,CCOC(=O)C1(CCOc2ccccc2)CCN(Cc2cc(OC)cc(OC)c2)CC1,-61.5%
4,O=C(NCCCCC(NC(=O)c1ccc([N+](=O)[O-])cc1)C(=O)O)c1ccc([N+](=O)[O-])cc1 (stereo not shown),-6.29%
5,COc1ccc(CCNC(=O)c2c(C)nc3ccccn23)cc1,4.94%
6,COc1ccc(C(=O)N/C(=C\c2cccs2)C(=O)N2CCN(C)CC2)cc1OC,-33.9%
7,CC(C)CCNC(=O)c1cc(-c2cccs2)nc2ccccc12,2.51%
8,Cc1ccc([N+](=O)[O-])cc1S(=O)(=O)Nc1ccc(O)c(Sc2ncn[nH]2)c1,14.7%
9,CCOc1ccc(NC(=O)CN2CCN(CC(=O)Nc3cc(OC)cc(OC)c3)CC2)cc1,-71.3%
10,CC1(C)C2CC=C(/C=N/NC(=O)C(N)=O)C1C2 (stereo not shown),10.3%
11,COC(C(=O)Nc1ccc(S(=O)(=O)Nc2ccc(F)cc2)cc1)c1ccccc1 (stereo not shown),7.53%
12,CCN(CC)S(=O)(=O)c1cc(NC(=O)C(C)N2CCc3ccccc32)ccc1C (stereo not shown),9.99%
13,O=C(Nc1cccc(Cl)c1N1CCOCC1)c1ccco1,4.55%
14,COc1ccc(CN(C)CC2CCCN(CCc3ccc(Cl)cc3)C2)cc1OC (stereo not shown),-78.2%
15,N=c1c2c(-c3ccccc3)c(-c3ccccc3)n(Cc3ccccc3)c2ncn1CCO,0.416%
16,Cc1ccc(-n2cccn2)c(CN2CCCC(C(=O)c3sccc3C)C2)c1 (stereo not shown),-82.8%
17,N#Cc1nc(COc2ccc(F)cc2)oc1N1CCN(Cc2ccccc2)CC1,-51%
18,Cc1ccc(C(=O)NCCCn2ccnc2)cc1[N+](=O)[O-],11.9%
19,O=C(O)C(Oc1ccc2c(-c3ccccc3)cc(=O)oc2c1)c1ccccc1 (stereo not shown),9.07%
